± gives the standard deviation of the averaged measurements. In all, about 33,000 sequences were measured (“E-score (rank enrichment, -0.5 to 0.5)”: median about -0.0028, highest 2% from about 0.23 on). Shown is part of a subset that was picked to be rich in the highest values.

In this assay the test system is 2Sb-muMax20 (muMax20 with two 1,3-bis(methyl)benzene Cys staples, A13C/A17C and Q88C/A92C, C-terminal Lys). The assay can be described thus: PBM 8-mer E-score (E-score (rank enrichment, -0.5 to 0.5)); higher = stronger preferential binding. The procedure:
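Protein binding microarray (universal PBM chip covering all 10-mers in fixed probe flanks) with chemically synthesized human Max(13-93) bHLH-LZ analogs (not full-length Max) bearing noncanonical residues (hArg, Tha, Aib, Nle at 65) and aromatic Cys staples. Read-out per 8-mer (and its reverse complement): E-score (rank-based enrichment, -0.5 to 0.5) and Z-score of median probe intensity.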
As for ACTGTTTC, the “PBM 8-mer E-score” value was 0.0301 ± 0.064.

For the sequence GCGGGGAA, the “PBM 8-mer E-score” value stood at 0.247 ± 0.02.

For the sequence GTATATAC, the “PBM 8-mer E-score” value came to 0.296 ± 0.039.

In the case of AGAAATTC, the “PBM 8-mer E-score” value was 0.0899 ± 0.038.

Take GTAGTGAA: the “PBM 8-mer E-score” value was 0.206 ± 0.042.

Consider CTGCACGC, for which the “PBM 8-mer E-score” value worked out at 0.0673 ± 0.012.

As to CGCCCACC, the “PBM 8-mer E-score” value came to 0.312 ± 0.0061.

Consider CATAATTA, for which the “PBM 8-mer E-score” value worked out at 0.203 ± 0.039.

Take AAGGCACT: the “PBM 8-mer E-score” value was determined as 0.0491 ± 0.026.

Regarding ACGAATGG, the “PBM 8-mer E-score” value is 0.073 ± 0.041.

On to ACGAGCAA, for which the “PBM 8-mer E-score” value is 0.00429 ± 0.043.

Consider CCCCCTAA, for which the “PBM 8-mer E-score” value is -0.037 ± 0.031.

For AATGGGTA, the “PBM 8-mer E-score” value was determined as 0.039 ± 0.0031.

Take ATGGGGGA: the “PBM 8-mer E-score” value is 0.071 ± 0.032.

With CGCCGGAG, the “PBM 8-mer E-score” value amounted to -0.226 ± 0.023.

As for CATGCAAC, the “PBM 8-mer E-score” value came out at 0.247 ± 0.027.

Regarding CCCAAGTA, the “PBM 8-mer E-score” value was 0.209 ± 0.045.

In the case of GGGAATCA, the “PBM 8-mer E-score” value is -0.0266 ± 0.031.

As to CACGCGTA, the “PBM 8-mer E-score” value is 0.199 ± 0.021.

Regarding ATATAGCC, the “PBM 8-mer E-score” value was determined as 0.234 ± 0.01.

Regarding ACTTTCTA, the “PBM 8-mer E-score” value turned out to be 0.241 ± 0.012.

Take GTGTTTGA: the “PBM 8-mer E-score” value was 0.1 ± 0.029.

For the sequence ATATATTA, the “PBM 8-mer E-score” value came out at 0.241 ± 0.036.

Turning to ACCTTCCG, the “PBM 8-mer E-score” value is 0.156 ± 0.054.

On to CGGTATAA, for which the “PBM 8-mer E-score” value turned out to be 0.127 ± 0.043.

Take AGTTGGGC: the “PBM 8-mer E-score” value was 0.0922 ± 0.0035.

Regarding TCGCCCCA, the “PBM 8-mer E-score” value was 0.24 ± 0.018.

Take TATATGAA: the “PBM 8-mer E-score” value was 0.159 ± 0.022.

As for ATACGTAC, the “PBM 8-mer E-score” value was 0.16 ± 0.0041.

As for ATTTGGGA, the “PBM 8-mer E-score” value is 0.209 ± 0.0036.

On to ATGTAGAA, for which the “PBM 8-mer E-score” value was 0.245 ± 0.016.

For AACCCCAG, the “PBM 8-mer E-score” value is 0.0383 ± 0.14.

In the case of ATTAAGTG, the “PBM 8-mer E-score” value worked out at 0.122 ± 0.011.

As to AGTCTCTG, the “PBM 8-mer E-score” value was determined as -0.178 ± 0.037.

As for GCCACAAA, the “PBM 8-mer E-score” value is 0.0853 ± 0.099.

In the case of AACCTTGT, the “PBM 8-mer E-score” value was -0.108 ± 0.054.

Turning to AGTATCCG, the “PBM 8-mer E-score” value is -0.139 ± 0.029.

In the case of GTGCCCGA, the “PBM 8-mer E-score” value is -0.169 ± 0.03.

On to AATATCCA, for which the “PBM 8-mer E-score” value was 0.0444 ± 0.082.

For the sequence GCGAAGCC, the “PBM 8-mer E-score” value was -0.143 ± 0.0091.

For the sequence CAACTCAG, the “PBM 8-mer E-score” value was determined as -0.162 ± 0.038.

Turning to CCAGTAGA, the “PBM 8-mer E-score” value was -0.0423 ± 0.068.

For CCGTGTTA, the “PBM 8-mer E-score” value came to 0.0249 ± 0.014.

Consider CATTGCCA, for which the “PBM 8-mer E-score” value amounted to -0.0459 ± 0.045.

As to CACGGCAC, the “PBM 8-mer E-score” value worked out at -0.198 ± 0.045.

Take CCTTTCAC: the “PBM 8-mer E-score” value amounted to 0.0485 ± 0.022.

Turning to TATCATGA, the “PBM 8-mer E-score” value came out at 0.278 ± 0.02.

With GATATTAC, the “PBM 8-mer E-score” value came to 0.187 ± 0.088.

CATATTAG: the “PBM 8-mer E-score” value amounted to 0.132 ± 0.032.

As to CAATACAG, the “PBM 8-mer E-score” value is 0.00554 ± 0.011.

Turning to TAAATATA, the “PBM 8-mer E-score” value was found to be 0.238 ± 0.0035.

Regarding AATGGTGG, the “PBM 8-mer E-score” value is 0.0724 ± 0.034.

Take CCGACGGC: the “PBM 8-mer E-score” value was determined as -0.2 ± 0.038.

Consider TTATTGAA, for which the “PBM 8-mer E-score” value worked out at 0.3 ± 0.015.

In the case of GTTGGGTA, the “PBM 8-mer E-score” value turned out to be 0.1494 ± 0.00044.

In the case of ATAGGGAA, the “PBM 8-mer E-score” value is 0.0733 ± 0.043.

Consider ACGTGGTG, for which the “PBM 8-mer E-score” value was 0.316 ± 0.034.

As to GACAAGTC, the “PBM 8-mer E-score” value was -0.141 ± 0.038.

For CCTCTAAC, the “PBM 8-mer E-score” value is -0.122 ± 0.012.

CCTATCGA: the “PBM 8-mer E-score” value was determined as 0.15 ± 0.023.

Regarding AAACCCTC, the “PBM 8-mer E-score” value is 0.0564 ± 0.037.

On to GTCAATTA, for which the “PBM 8-mer E-score” value was -0.0609 ± 0.042.

With AATACGCT, the “PBM 8-mer E-score” value worked out at 0.188 ± 0.045.

Turning to CACACATA, the “PBM 8-mer E-score” value was 0.00584 ± 0.1.

Consider TCCATTAA, for which the “PBM 8-mer E-score” value was -0.0453 ± 0.043.

As for GTAATTTA, the “PBM 8-mer E-score” value worked out at 0.0825 ± 0.086.

For CCCCGGCG, the “PBM 8-mer E-score” value is -0.233 ± 0.056.

ACCCTCCC: the “PBM 8-mer E-score” value is 0.289 ± 0.04.

Take AATGAGGC: the “PBM 8-mer E-score” value turned out to be 0.0433 ± 0.059.

As for CCCGCCAC, the “PBM 8-mer E-score” value was 0.239 ± 0.034.

With AAAACATA, the “PBM 8-mer E-score” value was 0.1684 ± 0.0003.

Take ACCTATAA: the “PBM 8-mer E-score” value was determined as 0.00571 ± 0.046.

Regarding ATACAGTG, the “PBM 8-mer E-score” value is 0.237 ± 0.028.

With CTATTACA, the “PBM 8-mer E-score” value is 0.14 ± 0.041.

Turning to AAGTGGGG, the “PBM 8-mer E-score” value was 0.264 ± 0.032.

Consider CAGTAGGG, for which the “PBM 8-mer E-score” value was 0.111 ± 0.065.

Take AGCCCCCA: the “PBM 8-mer E-score” value amounted to -0.192 ± 0.049.

Take GTGAGACA: the “PBM 8-mer E-score” value amounted to 0.0265 ± 0.039.

As for AGACCATG, the “PBM 8-mer E-score” value was determined as -0.149 ± 0.029.

AAAGGCGA: the “PBM 8-mer E-score” value is 0.17 ± 0.0091.

As for GCGTATGA, the “PBM 8-mer E-score” value is 0.0375 ± 0.06.

Consider AACATAAA, for which the “PBM 8-mer E-score” value turned out to be 0.145 ± 0.0096.

Take CATTTATA: the “PBM 8-mer E-score” value is 0.137 ± 0.013.

With CCTGCATC, the “PBM 8-mer E-score” value came out at -0.118 ± 0.02.

Regarding ATCAGAAT, the “PBM 8-mer E-score” value was -0.0334 ± 0.0022.

Consider CCCCCGGG, for which the “PBM 8-mer E-score” value amounted to -0.43 ± 0.042.

These data come from the supplement of paper PMC12636033.
